Source: PubChem (National Center for Advancing Translational Sciences (NCATS))
GBA activity: Glucocerebrosidase. AID 360, 2006. 1.1% of 48,000 active. purified enzyme, resorufin glucoside fluorescence (screen aimed at inhibitors), 20 min. Potency, µM. Lysosomal acid glucosylceramidase (Homo sapiens), P04062; in the data active means potency below about 15 µM; inconclusive means mostly about 16 µM to 33 µM;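 further: the screen sought inhibitors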
Target sequence (P04062 whole entry, looked up): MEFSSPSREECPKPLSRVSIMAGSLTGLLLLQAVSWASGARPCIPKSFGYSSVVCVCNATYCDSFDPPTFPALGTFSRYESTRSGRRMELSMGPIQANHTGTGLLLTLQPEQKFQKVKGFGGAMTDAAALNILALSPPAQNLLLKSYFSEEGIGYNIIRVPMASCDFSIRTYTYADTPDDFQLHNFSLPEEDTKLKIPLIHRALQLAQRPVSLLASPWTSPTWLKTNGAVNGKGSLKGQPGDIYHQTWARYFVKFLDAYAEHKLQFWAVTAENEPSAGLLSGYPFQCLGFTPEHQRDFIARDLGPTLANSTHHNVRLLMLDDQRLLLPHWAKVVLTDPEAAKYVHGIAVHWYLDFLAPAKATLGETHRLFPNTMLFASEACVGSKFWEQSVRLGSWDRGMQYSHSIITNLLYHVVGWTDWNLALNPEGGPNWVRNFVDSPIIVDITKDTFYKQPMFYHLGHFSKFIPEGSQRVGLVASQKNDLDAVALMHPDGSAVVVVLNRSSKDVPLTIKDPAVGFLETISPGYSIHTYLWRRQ
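Normal human glucocerebrosidase (0.2 nM final) was assayed with resorufin β-D-glucopyranoside (30 uM final) in 50mM citric acid/KH2PO4, 10mM sodium taurocholate, 0.01% tween-20, pH 5.9. Compounds were titrated; fluorescence (Ex 548, Em 600) read after 20 min at RT.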
FLuc inh: qHTS Assay for Inhibitors of Firefly Luciferase | Luciferin 4-monooxygenase (Photinus pyralis), P08659 | Potency, µM (series often up to 57.1 µM), without a hit: at the top dose activity change, negative = inhibition, most hits filed as inhibitors | 2.2% of 72,000 active | purified firefly luciferase, luminescence, 8 min; active means well fitted inhibition curve with a large enough effect; inconclusive means small, poorly fitted or top-dose-only effect; further: on the % scale 0 is the no-effect control and ±100 the full control effect; nearly all actives have a fitted effect of over 40% in size
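qHTS concentration-response profiling: light output of P. pyralis luciferase with luciferin and 10 uM ATP, imidazole buffer pH 7.2. Read by luminescence after 8-min room-temperature incubation.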
PK Bst: Pyruvate Kinase; Potency, µM; purified pyruvate kinase, luminescence ATP production; ribose 5-phosphate activator present at AC10; 1.2% of 51,000 active; AID 361, 2006; in the data active means potency below about 11 µM; inconclusive means mostly about 12 µM to 25 µM;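 the screen sought inhibitors and activators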;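 further: scaled between full activation by ribose 5 phosphate and full inhibition by luteolin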
The depositor's hits bear a star; i = inactive; ? = inconclusive; nt = no result given; ! = repeats disagree; [ ] = remark or other dose. Sampled rows, rich in hits. Any-hit rate of the full collection: about 3.2%. Potency means the concentration at half of the fitted maximal effect.

SMILES	GBA activity	FLuc inh	PK Bst
COCCNc1ncnc2nc[nH]c12	>77	1%	>57
CCCC(=O)Nc1nc2ccc(OCC)cc2s1	nt	13µM*	nt
CCN1CCN(Cc2ccc3c(c2)Cc2ccccc2-3)CC1	nt	-4%	nt
CCOc1ccc(-c2noc(CCC(=O)NC)n2)cc1OCC	>77	-1%	>57
NC(=O)C1CCN(c2oc(-c3ccccc3F)nc2S(=O)(=O)c2ccc(Cl)cc2)CC1	>77	-1%	11*
Cc1ccc(N2C(=O)c3ccc(N)cc3C2=O)cc1	>77	16µM*	nt
CC(C)CN1CC[C@@]2(CCCN(C(=O)c3cnccn3)C2)C1	nt	2%[11.4 µM]	nt
OCc1ccncc1.OCc1ccncc1.[Cl][Pt]([Cl])([Cl])[Cl]	nt	-1%[11.4 µM]	nt
CC1(C)Cc2ccccc2-c2nnc(-c3cccnc3)n21	>77	1%	>57
COc1ccccc1/C=N/n1cnnc1	nt	0%	nt
[O-][N+]1(CC[N+]2([O-])CCCCC2)CCCCC1	nt	1%[11.4 µM]	nt
COc1cccc(OC)c1C(=O)N1CCN(c2ccccn2)CC1	>77	1%	>57
CCN(CC)c1ccc(NC(=O)c2ccco2)c(C)c1	>77	-3%	>57
C[N+]12CCC(CC1)[C@@H](OC(=O)C(O)(c1ccccc1)c1ccccc1)C2	nt	3%[25.5 µM]	nt
COc1ccc(-c2nc(-c3cccc(C)c3)no2)cc1OC	nt	-12%	>57
CC(=O)c1cccc(NC(=O)Nc2ccc(C(=O)N3CCOCC3)cc2)c1	>77	13µM*	nt
O=C(C1CCCN1S(=O)(=O)c1cccc2cccnc12)N1CCc2ccccc21 (stereo not drawn)	nt	1%	nt
COC(=O)C1C(=O)c2c([nH]c(C(=O)OCC3CCCO3)c2C)CC1C (stereo not drawn)	nt	7.9µM*	nt
CO[C@@H]1C=CO[C@]2(C)Oc3c(C)c(O)c4c(O)c(c(C=NN5CCN(C)CC5)c(O)c4c3C2=O)NC(=O)C(C)=CC=C[C@H](C)[C@H](O)[C@H](C)[C@H](O)[C@H](C)[C@H](OC(C)=O)[C@H]1C	nt	2%[25.5 µM]	nt
O=C(c1cc2c(s1)-c1ccccc1OC2)N1CCCC1	nt	13µM*	nt
COc1ccc(S(=O)(=O)N2CCn3c2nc2ccccc23)cc1	>77	0%	>57
Nc1nncn1C(=O)c1c(Cl)cccc1Cl	>77	-2%	?
COc1ccc(N2CC(O)=C(c3nc4ccccc4s3)C2=N)c(OC)c1	>77	-3%	>11
O=C(Nc1ccc2c(c1)OCCO2)NC12CC3CC(CC(C3)C1)C2	nt	13µM*	nt
Cc1ccc2[nH]c(-c3cccc(N)c3)cc2c1	>15	13µM*	?
SMILES	GBA activity	FLuc inh	PK Bst
COc1ccc(OC)c2[nH]c(=O)c(CCNS(=O)(=O)c3ccc(Cl)cc3)cc12	>77	-2%	4.3*
N=C1C(c2nc(-c3ccc(Cl)cc3)cs2)=C(O)CN1CCCN1CCOCC1	>77	-10%	4.5*
CCOC(=O)[C@H](N)/C=C(\C)CP(=O)(O)O	nt	4%	nt
O=C(CCSCc1ccccc1F)N1CCN(c2ccccn2)CC1	nt	-2%	>57
Cc1ccc(O)c(-c2cc3ccccc3[nH]2)c1	nt	-26%	nt
Cc1ccc(S(=O)(=O)N2CCCC(C(=O)NC3=NCCS3)C2)cc1 (stereo not drawn)	?	1%	6.3*
CC(=NC1CCCC1)c1c(C)[nH]n(-c2nc3ccccc3s2)c1=O	nt	13µM*	i
CCOC(=O)Cc1cc(=O)n(-c2nc3ccccc3s2)[nH]1	>77	-5%	>57
NC(N)=NC[C@@H]1COC2(CCCCC2)O1	nt	-3%[25.5 µM]	nt
O=C(O)[C@@H]1[C@@H]2C[C@H]3c4[nH]c5ccccc5c4CCN3C[C@@H]2CC[C@@H]1O	nt	1%[11.4 µM]	nt
Nc1nc(Nc2cccc3ccccc23)nc(C2CCCC2=O)n1 (stereo not drawn)	1.5*	-1%	nt
O=C(c1cn(-c2ccccc2)nc1-c1cccs1)N1CCN(c2ccccn2)CC1	nt	25µM*	i
COc1ccc(-c2cc(=O)c3ccccc3s2)cc1	>77	16µM*	0.88*
COc1ccc(OC(C)C(=O)N2CCc3ccccc3C2)cc1 (stereo not drawn)	>77	1%	i
Cc1cc2n(n1)C(c1ccc(N(C)C)cc1)Nc1ccccc1-2 (stereo not drawn)	>77	25µM*	?
NC(=O)c1ccccc1-c1nc(-c2ccccc2)no1	>77	-27%	nt
CO[C@H]1COC(=O)C/C=C\[C@@H](C)COC(=O)[C@H]2CCCN2C(=O)C/C=C\[C@H]1C	nt	1%[11.4 µM]	nt
COc1ccc(-c2cc(C(=O)OCC(=O)N3CCCC3)c3ccccc3n2)cc1	>77	20µM*	10*
c1csc(-c2nn3c(-c4ccncc4)nnc3s2)c1	>77	0%	nt
CCCCN1c2ccccc2N(CCCO)c2cc(C)nnc21	>77	16µM*	nt
COc1cccc(N2CC(O)=C(c3nc4ccccc4c(=O)[nH]3)C2=N)c1	>77	-6%	2.9*
CO/N=C\[C@@H](OC)[C@H](C)/C=C\CC(=O)OC	nt	1%[11.4 µM]	nt
CCCc1cc(C(=O)Nc2nccs2)cs1	nt	7.9µM*	?
COc1ccc(-n2c(=O)c(-c3ccc(F)cc3)nc3cnc(OC)nc32)cc1	nt	1%[11.4 µM]	nt
CC(=O)OC[C@H]1O[C@@H](O/N=C(\C)CCC(=O)OC[C@@H]2O[C@H](C#Cc3ccccc3)C=C[C@@H]2Oc2ccc(C)cc2)[C@H](OC(C)=O)[C@@H](OC(C)=O)[C@H]1OC(C)=O	nt	1%[11.4 µM]	nt
SMILES	GBA activity	FLuc inh	PK Bst
O=c1/c(=C\c2ccc3c(c2)OCO3)sc2n1CCCN=2	nt	13µM*	?
CCN1C(=O)[C@H]2[C@H]3[C@H](O)[C@H](O)C/C(=N/O[C@@H]4O[C@@H](COC(C)=O)[C@@H](OC(C)=O)[C@@H](OC(C)=O)[C@H]4OC(C)=O)[C@@H]3CC[C@@H]2C1=O	nt	1%[11.4 µM]	nt
O=C1c2ccccc2N[C@H](c2cc(Cl)cc(Cl)c2O)N1CCc1ccccn1	nt	1%[11.4 µM]	nt
Cc1ccc(C2/C(=C(/O)c3cnn(-c4ccccc4)c3C)C(=O)C(=O)N2CCN2CCOCC2)o1 (stereo not drawn)	nt	-6%[25.5 µM]	>26
COCC(=O)N1CCC2(CC1)CN(Cc1cc(C(F)(F)F)cc(C(F)(F)F)c1)C2	nt	-2%[11.4 µM]	nt
Cc1ccsc1C(=O)OCC(=O)N1CCOCC1	>77	4%	>57
Cc1ccc(-c2cc3c(nn2)-c2ccccc2C3=O)cc1	nt	0.25µM*	nt
Cc1cccc(NS(=O)(=O)c2cc(C(=O)OCC(=O)Nc3cc(C)on3)ccc2C)c1	i	-1%	>57
O=S(=O)(c1ccccc1)N1CCC2(CCCN(c3ccncc3)C2)CC1	nt	1%[11.4 µM]	nt
Cc1noc(C)c1-c1ccc2ncnc(NCc3ccccc3)c2c1	nt	4%[2.29 µM]	nt
COc1ccccc1-c1cc(C(=O)NCc2cccs2)no1	nt	-14%	>57
CCc1ccc(NC(=O)Nc2cccs2)cc1	>77	4µM*	4.8*
COCCn1c(C)cc(C(=O)COC(=O)C23CC4CC(CC(O)(C4)C2)C3)c1C	>77	13µM*	i
Cn1c(=O)c(-c2ccc(Cl)cc2)nc2cnc(N3CCNCC3)nc21	nt	-13%[11.4 µM]	nt
